# The panel holds about 79,000 compounds, 15% with a hit somewhere; the sample as a whole holds those more often. A number with no mark means an inactive call. Calls of active or inactive are those of the source. Cut-off read from the data, not from the text of the source: active = growth inhibition above about 70%; inactive = the rest.
# Legend:
# [1] = NCI Yeast Anticancer Drug Screen. Data for the rad52 strain (AID 147);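 note: 0% = growth of vehicle-treated control cultures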; conditions: S. cerevisiae rad52 mutant growth inhibition, hits give high values
# How it was run: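 Here a repair-compromised yeast strain receives each compound; its growth is then quantified and normalised to vehicle-only controls.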
# [2] = NCI Yeast Anticancer Drug Screen. Data for the wt1 strain (AID 149);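 note: 0% = growth of vehicle-treated wt1 cultures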; conditions: S. cerevisiae wt1 strain (SPY 50644) growth inhibition, hits give high values
# How it was run: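 Readout: yeast growth inhibition, normalised to vehicle controls, in the wt1 strain exposed to test compounds.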
# [3] = NCI Yeast Anticancer Drug Screen. Data for the mgt1 strain (AID 153); conditions: S. cerevisiae mgt1 mutant growth inhibition, hits give high values
# How it was run: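 Measured: inhibition of mgt1 yeast growth by compound, normalized to vehicle-treated cultures.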
# [4] = NCI Yeast Anticancer Drug Screen. Data for the rad50 strain (AID 155);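 note: 0% = growth of vehicle-only cultures of the same strain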; conditions: S. cerevisiae rad50 strain growth inhibition, hits give high values
# How it was run: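 Compounds were tested on a yeast strain with an engineered DNA damage repair alteration; the reported value is growth inhibition normalised to vehicle treatment.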
# [5] = NCI Yeast Anticancer Drug Screen. Data for the mec2-1 strain (AID 157); conditions: S. cerevisiae mec2-1 strain, hits give high values
# How it was run: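 Using mec2-1 yeast: add compound, measure growth, express inhibition versus vehicle-treated cultures.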
# [6] = NCI Yeast Anticancer Drug Screen. Data for the rad14 strain (AID 159);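 note: 0% = growth of vehicle-treated control cultures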; conditions: S. cerevisiae rad14 strain growth inhibition, hits give high values
# How it was run: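 Compound-treated yeast with a defined DNA-repair lesion; growth inhibition normalised to vehicle-treated cultures.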
# [7] = NCI Yeast Anticancer Drug Screen. Data for the CLN2oe strain (AID 163);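 note: 0% = growth of vehicle-only control cultures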; conditions: S. cerevisiae CLN2oe strain, hits give high values
# How it was run: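 Whole-cell yeast growth assay. A strain engineered for altered cell-cycle control received compound, and inhibition relative to vehicle-treated cultures was recorded.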
# [8] = NCI Yeast Anticancer Drug Screen. Data for the cln2 rad14 strain (AID 165);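 note: 0% = growth equal to vehicle treated cultures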; conditions: S. cerevisiae cln2 rad14 strain, hits give high values
# How it was run: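 Yeast strain cln2 rad14, bearing defects in cell cycle control and DNA repair, serves as the test system; values reflect growth inhibition compared with vehicle.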
# [9] = NCI Yeast Anticancer Drug Screen. Data for the bub3 strain (AID 167); conditions: S. cerevisiae bub3 mutant strain, hits give high values
# How it was run: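 Growth of a checkpoint-deficient yeast mutant is measured after compound exposure. Values represent inhibition relative to vehicle.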
# [10] = NCI Yeast Anticancer Drug Screen. Data for the wt2 strain (AID 169);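 note: 0% = growth of vehicle-treated yeast cultures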; conditions: S. cerevisiae wt2 strain growth inhibition, hits give high values
# How it was run: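 Treated yeast vs. vehicle-treated yeast: growth inhibition determined.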
# [11] = NCI Yeast Anticancer Drug Screen. Data for the mlh1 strain (AID 171);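 note: 0% = growth of vehicle-treated control cultures of the same strain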; conditions: S. cerevisiae mlh1 strain growth inhibition, hits give high values
# How it was run: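 A yeast strain with a defined genetic lesion serves as the test organism. Cultures receive compound or vehicle, and growth is measured.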
# [12] = NCI Yeast Anticancer Drug Screen. Data for the sgs1 strain (AID 173);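 note: 0% = growth of vehicle-only control cultures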; conditions: S. cerevisiae sgs1 mutant, hits give high values
# How it was run: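 A genetically defined yeast mutant is incubated with the test compound, and its growth is compared to that of the same strain given vehicle.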
# [13] = NCI Yeast Anticancer Drug Screen. Data for the mlh1 rad18 strain (AID 175); conditions: S. cerevisiae mlh1 rad18 strain growth inhibition, hits give high values
# How it was run: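 Steps: expose repair-defective yeast to compound; measure growth; express inhibition against vehicle-treated controls.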
# [14] = NCI Yeast Anticancer Drug Screen. Data for the rad18 strain (AID 177); conditions: S. cerevisiae rad18 mutant growth inhibition, hits give high values
# How it was run: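 Measured value is growth inhibition of a yeast strain bearing a DNA repair alteration, referenced to vehicle-treated cells.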
# [15] = NCI Yeast Anticancer Drug Screen. Data for the rad50EPP+ strain (AID 151);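 note: 0% = growth of vehicle-treated control cultures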; conditions: S. cerevisiae rad50 mutant strain, hits give high values
# How it was run: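 Read-out is yeast growth inhibition relative to vehicle; cells used were the rad50EPP+ strain.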
# [16] = NCI Yeast Anticancer Drug Screen. Data for the sgs1 mgt1 strain (AID 161);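 note: 0% = growth of cultures given vehicle only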; conditions: S. cerevisiae sgs1 mgt1 strain, hits give high values
# How it was run: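 Yeast cells carrying a defined DNA-repair defect were exposed to test compounds. Growth inhibition was measured relative to vehicle-treated controls.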
# [17] = at 5.0 µM (retest, dose inferred, filed as 0.5)
# [18] = at 50.0 µM (retest, dose inferred, filed as 5.0)
structure (smiles),measurement,setting,value
BrCC[P+](c1ccccc1)(c1ccccc1)c1ccccc1,growth inhibition,[1]; at 1.2 µM,-39%
same,growth inhibition,[1]; at 3.7 µM,-45%
same,growth inhibition,[1]; at 11.0 µM,58%
same,growth inhibition,[1]; at 33.0 µM,94% (active)
same,growth inhibition,[1]; at 100.0 µM,96% (active)
same,growth inhibition,[2]; at 1.2 µM,-60%
same,growth inhibition,[2]; at 3.7 µM,-56%
same,growth inhibition,[2]; at 11.0 µM,-4%
same,growth inhibition,[2]; at 33.0 µM,96% (active)
same,growth inhibition,[2]; at 100.0 µM,98% (active)
same,growth inhibition,[3]; at 1.2 µM,-61%
same,growth inhibition,[3]; at 3.7 µM,-53%
same,growth inhibition,[3]; at 11.0 µM,-7%
same,growth inhibition,[3]; at 33.0 µM,94% (active)
same,growth inhibition,[3]; at 100.0 µM,98% (active)
same,growth inhibition,[4]; at 1.2 µM,-36%
same,growth inhibition,[4]; at 3.7 µM,-30%
same,growth inhibition,[4]; [17],19%
same,growth inhibition,[4]; at 11.0 µM,54%
same,growth inhibition,[4]; at 33.0 µM,94% (active)
same,growth inhibition,[4]; [18],97% (active)
same,growth inhibition,[4]; at 50.0 µM,84.7% (active)
same,growth inhibition,[4]; at 100.0 µM,95% (active)
same,growth inhibition,[5]; at 1.2 µM,-74%
same,growth inhibition,[5]; at 3.7 µM,-63%
same,growth inhibition,[5]; [17],16%
same,growth inhibition,[5]; at 11.0 µM,14%
same,growth inhibition,[5]; at 33.0 µM,95% (active)
same,growth inhibition,[5]; [18],98% (active)
same,growth inhibition,[5]; at 50.0 µM,90.2% (active)
same,growth inhibition,[5]; at 100.0 µM,97% (active)
same,growth inhibition,[6]; at 1.2 µM,-32%
same,growth inhibition,[6]; at 3.7 µM,-52%
same,growth inhibition,[6]; at 11.0 µM,-16%
same,growth inhibition,[6]; at 33.0 µM,94% (active)
same,growth inhibition,[6]; at 100.0 µM,97% (active)
same,growth inhibition,[7]; at 1.2 µM,-21%
same,growth inhibition,[7]; at 3.7 µM,-22%
same,growth inhibition,[7]; at 11.0 µM,2%
same,growth inhibition,[7]; at 33.0 µM,90% (active)
same,growth inhibition,[7]; at 100.0 µM,95% (active)
same,growth inhibition,[8]; [17],43%
same,growth inhibition,[8]; [18],98% (active)
same,growth inhibition,[8]; at 50.0 µM,73.8% (active)
same,growth inhibition,[9]; at 1.2 µM,-70%
same,growth inhibition,[9]; at 3.7 µM,-32%
same,growth inhibition,[9]; [17],47%
same,growth inhibition,[9]; at 11.0 µM,32%
same,growth inhibition,[9]; at 33.0 µM,93% (active)
same,growth inhibition,[9]; [18],98% (active)
same,growth inhibition,[9]; at 50.0 µM,87.8% (active)
same,growth inhibition,[9]; at 100.0 µM,97% (active)
same,growth inhibition,[10]; at 1.2 µM,-15%
same,growth inhibition,[10]; at 3.7 µM,-5%
same,growth inhibition,[10]; at 11.0 µM,15%
same,growth inhibition,[10]; at 33.0 µM,88% (active)
same,growth inhibition,[10]; at 100.0 µM,95% (active)
same,growth inhibition,[11]; at 1.2 µM,-38%
same,growth inhibition,[11]; at 3.7 µM,-70%
same,growth inhibition,[11]; at 11.0 µM,28%
same,growth inhibition,[11]; at 33.0 µM,93% (active)
same,growth inhibition,[11]; at 100.0 µM,97% (active)
same,growth inhibition,[12]; at 1.2 µM,-35%
same,growth inhibition,[12]; at 3.7 µM,-56%
same,growth inhibition,[12]; at 11.0 µM,-40%
same,growth inhibition,[12]; at 33.0 µM,89% (active)
same,growth inhibition,[12]; at 100.0 µM,94% (active)
same,growth inhibition,[13]; [17],5%
same,growth inhibition,[13]; [18],96% (active)
same,growth inhibition,[13]; at 50.0 µM,83.6% (active)
same,growth inhibition,[14]; at 1.2 µM,-59%
same,growth inhibition,[14]; at 3.7 µM,-42%
same,growth inhibition,[14]; at 11.0 µM,54%
same,growth inhibition,[14]; at 33.0 µM,95% (active)
same,growth inhibition,[14]; at 100.0 µM,95% (active)
C(CCSC1=NCCN1)CSC1=NCCN1 (tested in a mixture with another compound),growth inhibition,[1]; at 1.2 µM,20%
same,growth inhibition,[1]; at 3.7 µM,39%
same,growth inhibition,[1]; at 11.0 µM,79% (active)
same,growth inhibition,[1]; at 33.0 µM,99% (active)
same,growth inhibition,[1]; at 100.0 µM,99% (active)
same,growth inhibition,[15]; at 1.2 µM,30%
same,growth inhibition,[15]; at 3.7 µM,46%
same,growth inhibition,[15]; at 11.0 µM,78% (active)
same,growth inhibition,[15]; at 33.0 µM,73% (active)
same,growth inhibition,[15]; at 100.0 µM,99% (active)
same,growth inhibition,[3]; at 1.2 µM,-2%
same,growth inhibition,[3]; at 3.7 µM,18%
same,growth inhibition,[3]; at 11.0 µM,89% (active)
same,growth inhibition,[3]; at 33.0 µM,99% (active)
same,growth inhibition,[3]; at 100.0 µM,98% (active)
same,growth inhibition,[4]; at 1.2 µM,21%
same,growth inhibition,[4]; at 3.7 µM,44%
same,growth inhibition,[4]; [17],59%
same,growth inhibition,[4]; at 11.0 µM,83% (active)
same,growth inhibition,[4]; at 33.0 µM,99% (active)
same,growth inhibition,[4]; [18],98% (active)
same,growth inhibition,[4]; at 50.0 µM,99.2% (active)
same,growth inhibition,[4]; at 100.0 µM,98% (active)
same,growth inhibition,[5]; at 1.2 µM,5%
same,growth inhibition,[5]; at 3.7 µM,28%
same,growth inhibition,[5]; [17],43%
same,growth inhibition,[5]; at 11.0 µM,94% (active)
same,growth inhibition,[5]; at 33.0 µM,99% (active)
same,growth inhibition,[5]; [18],99% (active)
same,growth inhibition,[5]; at 50.0 µM,99.5% (active)
same,growth inhibition,[5]; at 100.0 µM,99% (active)
same,growth inhibition,[6]; at 1.2 µM,5%
same,growth inhibition,[6]; at 3.7 µM,27%
same,growth inhibition,[6]; at 11.0 µM,99% (active)
same,growth inhibition,[6]; at 33.0 µM,99% (active)
same,growth inhibition,[6]; at 100.0 µM,99% (active)
same,growth inhibition,[16]; [17],73% (active)
same,growth inhibition,[16]; [18],99% (active)
same,growth inhibition,[16]; at 50.0 µM,99.5% (active)
same,growth inhibition,[7]; at 1.2 µM,-5%
same,growth inhibition,[7]; at 3.7 µM,6%
same,growth inhibition,[7]; at 11.0 µM,29%
same,growth inhibition,[7]; at 33.0 µM,97% (active)
same,growth inhibition,[7]; at 100.0 µM,98% (active)
same,growth inhibition,[8]; [17],16%
same,growth inhibition,[8]; [18],98% (active)
same,growth inhibition,[8]; at 50.0 µM,97.6% (active)
same,growth inhibition,[9]; at 1.2 µM,-8%
same,growth inhibition,[9]; at 3.7 µM,12%
same,growth inhibition,[9]; [17],5%
same,growth inhibition,[9]; at 11.0 µM,94% (active)
same,growth inhibition,[9]; at 33.0 µM,99% (active)
same,growth inhibition,[9]; [18],98% (active)
same,growth inhibition,[9]; at 50.0 µM,99% (active)
same,growth inhibition,[9]; at 100.0 µM,98% (active)
same,growth inhibition,[10]; at 1.2 µM,-2%
same,growth inhibition,[10]; at 3.7 µM,10%
same,growth inhibition,[10]; at 11.0 µM,63%
same,growth inhibition,[10]; at 33.0 µM,99% (active)
same,growth inhibition,[10]; at 100.0 µM,99% (active)
same,growth inhibition,[11]; at 1.2 µM,5%
same,growth inhibition,[11]; at 3.7 µM,20%
same,growth inhibition,[11]; at 11.0 µM,83% (active)
same,growth inhibition,[11]; at 33.0 µM,99% (active)
same,growth inhibition,[11]; at 100.0 µM,98% (active)
same,growth inhibition,[12]; at 1.2 µM,11%
same,growth inhibition,[12]; at 3.7 µM,35%
same,growth inhibition,[12]; at 11.0 µM,86% (active)
same,growth inhibition,[12]; at 33.0 µM,99% (active)
same,growth inhibition,[12]; at 100.0 µM,99% (active)
same,growth inhibition,[13]; [17],77% (active)
same,growth inhibition,[13]; [18],98% (active)
same,growth inhibition,[13]; at 50.0 µM,99% (active)
same,growth inhibition,[14]; at 1.2 µM,26%
same,growth inhibition,[14]; at 3.7 µM,52%
same,growth inhibition,[14]; at 11.0 µM,91% (active)
same,growth inhibition,[14]; at 33.0 µM,99% (active)
same,growth inhibition,[14]; at 100.0 µM,99% (active)
